Compounds without any hit were thinned out: in the full panel of roughly 79,000, 15% have a hit. Values without a mark were called inactive. Activity calls are given as the source filed them. Rule as the data show it: active = growth inhibition above about 70%; inactive = the rest.

The nature of assay [1]: NCI Yeast Anticancer Drug Screen. Data for the rad50 strain (AID 155).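 Also: 0% = growth of vehicle-only cultures of the same strain.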 The note with it: S. cerevisiae rad50 strain growth inhibition; at 50.0 µM; stronger effect = higher value. In a few lines: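 Cells are treated with compound, grown, and their growth is then scored against vehicle-only cultures of the same repair-deficient yeast strain.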
Assay [2] can be described thus: NCI Yeast Anticancer Drug Screen. Data for the mec2-1 strain (AID 157). The note with it: S. cerevisiae mec2-1 strain, at 50.0 µM, stronger effect = higher value. In a few lines:
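Strain: mec2-1 (DNA repair/cell cycle alteration). Compound exposure, then growth measured; inhibition expressed relative to vehicle.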

A short description of assay [3]: NCI Yeast Anticancer Drug Screen. Data for the sgs1 mgt1 strain (AID 161).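 Also: 0% = growth of cultures given vehicle only.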 The following applies: S. cerevisiae sgs1 mgt1 strain, at 50.0 µM, stronger effect = higher value. Put shortly: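 Test agents were incubated with a DNA-repair-mutant yeast strain. Growth was then read and compared against vehicle-treated controls.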
A short description of assay [4]: NCI Yeast Anticancer Drug Screen. Data for the cln2 rad14 strain (AID 165).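 Also: 0% = growth equal to vehicle treated cultures.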 The following applies: S. cerevisiae cln2 rad14 strain, at 50.0 µM, stronger effect = higher value. In a few lines:
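Compounds are applied to the cln2 rad14 yeast strain, and growth is then compared with that of vehicle-treated cultures to give inhibition.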

Assay [5] is described as follows: NCI Yeast Anticancer Drug Screen. Data for the bub3 strain (AID 167). The following applies: S. cerevisiae bub3 mutant strain, at 50.0 µM, stronger effect = higher value. In a few lines:
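Part of a panel of yeast mutants defective in DNA damage repair or cell cycle regulation. Each strain is grown with compound, and inhibition is calculated relative to solvent-treated cultures.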

The nature of assay [6]: NCI Yeast Anticancer Drug Screen. Data for the mlh1 rad18 strain (AID 175). The note with it: S. cerevisiae mlh1 rad18 strain growth inhibition; at 50.0 µM; stronger effect = higher value. In a few lines:
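Read-out is yeast growth inhibition, calculated against vehicle-only controls. The compound was applied to a strain engineered with DNA damage repair alterations.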

For the compound `C=CS(=O)(=O)CCOc1ccc(Cl)cc1Cl`, the growth inhibition in assay [1] was 98.8% (active); in assay [2], 99.2% (active); in assay [3], 99.7% (active); in assay [4], 97.8% (active); in assay [5], 98.4% (active); in assay [6], 98.9% (active).
Consider `CCCCCC(=O)/C=C/CC(CCCCCCC#N)C(CC(OC)OC)[N+](=O)[O-]` (stereo unspecified), for which the growth inhibition was -42.2% in assay [1]; -24.2% in assay [2]; 0.9% in assay [3]; 14.3% in assay [4]; -1.75% in assay [5]; -37.4% in assay [6].
Take `COc1cc(Cl)ccc1C`: the growth inhibition in assay [1] was -1.2%; in assay [2], -1.75%; in assay [3], 5.75%; in assay [4], -14.3%; in assay [5] it was 18.1%; in assay [6], -16.6%.
As to `C[C@@]1(Cc2ccccc2)C(=O)N2[C@@H](CO)C(c3ccccc3)O[C@]2(C)c2ccccc21` (stereo partly specified), the growth inhibition was -10.8% in assay [1]; 4.7% in assay [2]; -14.7% in assay [3]; -6.05% in assay [4]; -8.8% in assay [5]; -29.3% in assay [6].
Regarding `O=[N+]([O-])c1ccc(/C=N/C(/N=C/c2ccc([N+](=O)[O-])cc2)c2ccc([N+](=O)[O-])cc2)cc1`, the growth inhibition was 8.05% in assay [1]; -6.25% in assay [2]; 6.35% in assay [3]; 1.55% in assay [4]; -4.05% in assay [5]; 23.9% in assay [6].
For the compound `CSC(=NCc1ccccc1)Nc1c(C)cccc1C`, the growth inhibition in assay [1] is 13.4%; in assay [2], 4.45%; in assay [3] it was 6.75%; in assay [4] it was 8.1%; in assay [5], 28.1%; in assay [6], 17.1%.
As to `N#Cc1c[nH]n2ccnc12`, the growth inhibition in assay [1] was -16.7%; in assay [2], -20.4%; in assay [3], -23.4%; in assay [4], -21.7%; in assay [5], -4.1%; in assay [6], -17.1%.
On to `CCOC(=O)Nc1ccc([N+](=O)[O-])cc1[N+](=O)[O-]`, for which the growth inhibition is 15.9% in assay [1]; -0.45% in assay [2]; 16.2% in assay [3]; 14.8% in assay [4]; 8.6% in assay [5]; 13.2% in assay [6].
For the compound `Cc1cc(Br)cc(C)c1NC(=O)C(=O)C(C(=O)c1ccncc1)C1OC(=O)c2ccccc21` (stereo unspecified), the growth inhibition in assay [1] is -12.6%; in assay [2], -31.1%; in assay [3], -51.9%; in assay [4], 15.8%; in assay [5], 16.2%; in assay [6] it was -7.35%.
With `O=CNc1ccc(F)c(F)c1`, the growth inhibition is -16.8% in assay [1]; -16.4% in assay [2]; -6.95% in assay [3]; -5.35% in assay [4]; -7.2% in assay [5]; -10.1% in assay [6].
For `CC(NC(=O)CCl)c1ccccc1` (stereo unspecified), the growth inhibition in assay [1] is 23.7%; in assay [2] it was -12.2%; in assay [3] it was -12.9%; in assay [4], 14.4%; in assay [5], 4.25%; in assay [6], 36.4%.
Consider `CN(C)c1ncnc2c1cnn2-c1ccccc1`, for which the growth inhibition in assay [1] was -4.45%; in assay [2], -4.35%; in assay [3], 0.2%; in assay [4], -40.8%; in assay [5], -0.25%; in assay [6], -3.15%.
`Cc1ccc(S(=O)(=O)OC(CI)C2OC(c3ccccc3)OC3COC(c4ccccc4)OC32)cc1` (stereo unspecified): the growth inhibition in assay [1] is 0.25%; in assay [2], 13.2%; in assay [3] it was 7.7%; in assay [4], 8.6%; in assay [5], 16.1%; in assay [6], 25.6%.
Regarding `COC(=O)/C=C\CC(=O)OC`, the growth inhibition was 2.75% in assay [1]; -5% in assay [2]; -19.9% in assay [3]; -5.05% in assay [4]; -11% in assay [5]; -0.65% in assay [6].
In the case of `O=C1C=CC[C@H](/C=C/c2ccccc2)O1`, the growth inhibition in assay [1] is 21.6%; in assay [2], 31.8%; in assay [3], 28.6%; in assay [4], 24.4%; in assay [5], 33.5%; in assay [6] it was 48.9%.
Regarding `COC(=O)C(CCCCNC(=O)OCc1ccccc1)NC(=O)c1ccc(N(C)C=O)cc1` (stereo unspecified), the growth inhibition was 14.6% in assay [1]; 19.7% in assay [2]; -1.7% in assay [3]; 26.6% in assay [4]; 3.45% in assay [5]; 14.8% in assay [6].
With `Cc1[nH]c(=O)n2c(C)nnc2c1C(=O)O`, the growth inhibition was -5.3% in assay [1]; -4.15% in assay [2]; 1.95% in assay [3]; -10.2% in assay [4]; -2.7% in assay [5]; -1.55% in assay [6].
`COc1cccc(-c2nc3ccccc3c(=O)[nH]2)c1OC`: the growth inhibition is 33.2% in assay [1]; -16.6% in assay [2]; 10.1% in assay [3]; 18.1% in assay [4]; 16.5% in assay [5]; 19.9% in assay [6].
`CNCCNc1ncc([N+](=O)[O-])s1`: the growth inhibition in assay [1] was -3.25%; in assay [2], -9.1%; in assay [3], -37.6%; in assay [4], -25.1%; in assay [5] it was -43%; in assay [6], -32.5%.
`O=C(OCCO)C1CC2CC1C1(C2)OCCO1` (stereo unspecified): the growth inhibition in assay [1] is -2%; in assay [2] it was -13.2%; in assay [3] it was 13.9%; in assay [4], -12.1%; in assay [5] it was 42%; in assay [6] it was 0.5%.
On to `COC(=O)c1nc(=S)[nH]c(C(=O)OC)c1C(=O)/C=C/c1ccccc1`, for which the growth inhibition is 0.1% in assay [1]; -1.7% in assay [2]; 8.05% in assay [3]; -14.2% in assay [4]; -1.75% in assay [5]; 11.8% in assay [6].
